High-throughput results from PubChem BioAssay.
The list is not random: actives were taken first. Their share in the collection is about 3.3%.
UHRF1 MBD2 ctr: UHRF1 methylated DNA binding inhibitors, primary screen, counter-screen for MBD2 inhibitor project, biochemical, TR-FRET, human UHRF1, single concentration; 370,000 compounds, 0.75% hits; inhibition, % at 4.4 µM; UHRF1 binding to methylated oligo; E3 ubiquitin-protein ligase UHRF1 (Homo sapiens), Q96T88;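 further: UHRF1 SRA domain binding a hemimethylated CpG hairpin DNA probe; 0% = median of test compound wells and 100% = reference inhibitor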
PfG6PD inh: PfG6PD enzyme inhibitors, primary screen, biochemical, fluorescence intensity, uHTS; PfGluPho enzyme, NADPH resazurin-diaphorase fluorescence; AID 504690, 2011; inhibition, % at 20 µM; glucose-6-phosphate dehydrogenase-6-phosphogluconolactonase (Plasmodium falciparum 3D7); 350,000 compounds, 0.78% hits;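 active means inhibition reaching at least a set limit at 20 µM in the primary screen, cut at about 59% in these data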;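 further: 0% = DMSO wells with substrate and 100% = DMSO wells lacking glucose-6-phosphate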
MBD2 DNA inh: inhibitors of MBD2 binding to methylated DNA, primary screen, biochemical, TR-FRET, DNA-binding domain, human; inhibition, % at 4.4 µM; 370,000 compounds, 0.31% hits; MBD2 binding to methylated oligonucleotide; Methyl-CpG-binding domain protein 2 (Homo sapiens), Q9UBB5; in the data active means inhibition above about 13%
Target sequence (Q9UBB5 whole entry, looked up, the tested form may be a part): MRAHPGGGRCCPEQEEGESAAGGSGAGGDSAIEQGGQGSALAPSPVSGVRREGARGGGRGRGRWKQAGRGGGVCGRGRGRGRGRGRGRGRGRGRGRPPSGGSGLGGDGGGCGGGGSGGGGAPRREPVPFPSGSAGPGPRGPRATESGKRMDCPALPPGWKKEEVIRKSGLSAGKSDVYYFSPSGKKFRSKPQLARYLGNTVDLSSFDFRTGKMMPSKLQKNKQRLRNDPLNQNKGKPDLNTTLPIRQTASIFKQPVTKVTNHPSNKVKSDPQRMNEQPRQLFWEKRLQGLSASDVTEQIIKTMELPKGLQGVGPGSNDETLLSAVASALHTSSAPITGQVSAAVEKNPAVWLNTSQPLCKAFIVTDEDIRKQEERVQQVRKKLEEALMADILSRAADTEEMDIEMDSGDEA
PRMT1 FP inh: PRMT1 methyltransferase inhibitors, primary screen, biochemical, fluorescence polarization; Protein arginine N-methyltransferase 1 (Homo sapiens), Q99873; recombinant PRMT1, activity-based probe fluorescence polarization; inhibition, % at 2.79 µM; 370,000 compounds, 1.3% hits; AID 652257, 2013;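 active means inhibition above about 21% made by adding two undisclosed values, limit read from the data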
M18AAP inhibitor: PfM18AAP inhibitors, malaria aminopeptidase, primary screen, biochemical, QFRET, recombinant enzyme | M18 aspartyl aminopeptidase (Plasmodium falciparum 3D7) | H-Glu-NHMec fluorogenic cleavage | inhibition, % at 7.35 µM | 290,000 compounds, 1.2% hits | AID 1822, 2009;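 active means inhibition above the campaign mean inhibition over all tested compounds plus 3 SD, cut at about 28% in these data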;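 further: 0% = plate median of test compound wells and 100% = 2 mM ZnCl2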
PRMT1 confirm: PRMT1 methyltransferase inhibitors, confirmation, biochemical, fluorescence polarization, triplicate; 3,300 compounds, 42% hits; recombinant His-PRMT1, activity-based probe fluorescence polarization; AID 687036, 2013; inhibition, % at 2.79 µM; shares compounds with PRMT1 FP inh;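 active means mean inhibition across replicates above the hit cutoff derived for the earlier primary screen, cut at about 22% in these data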
UHRF1 DNA bind: UHRF1 methylated DNA binding inhibitors, counter-screen for MBD2 inhibitor project, biochemical, TR-FRET, human UHRF1. shares compounds with MBD2 DNA inh. UHRF1 binding to methylated oligonucleotide. inhibition, % at 4.4 µM. 1,000 compounds, 25% hits. AID 720530, 2013;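 further: UHRF1 SRA domain binding a labeled hemimethylated CpG hairpin DNA; 0% = vehicle only and 100% = reference inhibitor with vehicle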
MBD2 DBD conf: inhibitors of MBD2 binding to methylated DNA, confirmation, biochemical, TR-FRET, DNA-binding domain, human; inhibition, % at 4.4 µM; 1,000 compounds, 26% hits; shares compounds with MBD2 DNA inh; TR-FRET MBD2-DBD binding to methylated oligonucleotide; AID 720531, 2013; in the data active means inhibition above about 14%
Active calls of the source: *; · = not tested or not shown. Unless noted, no stated cut-off is given here; in the data, active means inhibition above about 21%; inactive means the rest.

SMILES	UHRF1 MBD2 ctr	PfG6PD inh	MBD2 DNA inh	PRMT1 FP inh	M18AAP inhibitor	PRMT1 confirm	UHRF1 DNA bind	MBD2 DBD conf
CCOc1ccc(-n2c(O)c(C=Nc3ccc(N(CC)CC)cc3)c(=O)[nH]c2=O)cc1	-9.3	27.4	1.7	2.9	21.5	·	·	·
O=C1NC(=S)N(c2ccccc2)C(=O)/C1=C/c1ccco1	90.6*	18.7	58.2*	54.7*	12.7	74.3*	99.8*	88.8*
COc1ccc2c3c([nH]c2c1)C(C)=NCC3	-2.3	1.9	-0.2	1.6	4.3	·	·	·
CN1CCC(OC(=O)Cc2ccccc2)CC1	-4.2	9.8	1.2	-1.2	-4.2	·	·	·
COC(=O)C1=C(c2ccc(F)cc2OCc2ccccc2)C[C@@H]2CC[C@H]1N2C(=O)NCCOc1ccccc1Cl	1.0	10.7	15.6*	-0.2	·	·	-2.7	2.1
CC1=NCCc2c1[nH]c1cc(O)ccc21	-10.6	10.4	-12.0	118.9*	·	124.7*	·	·
CCOC(=O)c1c(NC(=O)c2c(N)n(CCCOC)c3nc4ccccc4nc23)sc2c1CCCC2	-2.9	31.5	-2.1	0.4	-9.8	·	·	·
O=C(COc1ccc(Cl)cc1)NCCc1cnc[nH]1	-2.0	-9.1	52.3*	-0.9	3.9	·	7.6	0.9
Oc1ccccc1/C=N/NP(=S)(c1ccccc1)c1ccccc1	5.8	-10.7	2.1	11.4	-2.3	·	·	·
Cc1ccc(C(=O)NCCN2CCC3(CC2)C(=O)NCN3c2ccccc2)cc1	-3.1	·	-3.4	-3.1	·	·	·	·
NC(=O)CS(=O)C(c1ccccc1)c1ccccc1 (centres undefined)	·	·	·	·	5.9	·	·	·
COc1ccc(C(=O)C2CCCN(C3CSCCSC3)C2)cc1OC (centres undefined)	0.2	5.6	-3.1	3.1	-5.8	·	·	·
CC(C)N1CCOC(c2ccc(O)c(O)c2)C1 (centres undefined)	0.8	·	-2.0	3.3	·	·	·	·
O=C(O)C1CN2CCC1CC2 (centres undefined)	-0.9	-8.6	13.6*	0.8	-9.1	·	7.1	3.1
COc1ccc(CN2C(=O)NC(=O)/C(=C/c3ccc([N+](=O)[O-])s3)C2=O)cc1	1.3	67.4*	-1.5	31.4*	-8.4	65.7*	·	·
COC(=O)C1=C(c2c(C)noc2C)C[C@@H]2CC[C@H]1N2C(=O)N1CCC(O)CC1	0.0	-0.2	28.1*	-1.3	·	·	4.3	2.1
CCOCCCn1c(N)c(C(=O)Nc2sc3c(c2C(=O)OC)CCCC3)c2nc3ccccc3nc21	13.8	18.4	13.9*	1.7	11.2	·	5.9	1.9
COc1ccc(C(=O)NC(=S)N2C[C@H]3C[C@H](C2)c2cccc(=O)n2C3)cc1OC	2.0	-2.8	5.8	-1.7	-12.4	·	·	·
COc1ccc2c3c([nH]c2c1)[C@H](C=C(C)C)N1C(=O)[C@@H]2CCCN2C(=O)[C@@H]1C3	-2.4	·	-3.4	-1.3	·	·	·	·
COc1cc2c(cc1OC)-c1c3c(cc4c1[C@@H](C2)N(C)CC4)OCO3	49.8*	45.9	46.1*	-2.1	7.9	·	29.7*	20.0*
Cc1ccc(-c2cc(-c3ccccc3)cc(-c3ccccc3)[n+]2-c2ccccc2C(=O)O)cc1	21.2*	10.7	18.7*	1.6	·	·	12.5	28.1*
C#CCCC[C@@H]1OC(=O)CNC(=O)C([C@@H](C)CC)NC(=O)[C@@H]2CCCN2C(=O)C([C@@H](C)CC)OC(=O)[C@H](Cc2ccccc2)N(C)C(=O)[C@H](C(C)C)NC(=O)C1(C)C (some centres undefined)	42.7*	·	14.8*	1.9	·	·	7.3	2.3
